This excerpt belongs to a sample that is enriched for hits.
Pf Dd2 growth – inhibitors of Plasmodium falciparum Dd2 growth. P. falciparum Dd2 growth, SYBR Green, 72 h. Potency, µM (highest dose often 28.9 µM), for the others: at the top dose activity, negative = inhibition, most hits filed as inhibitors. actives 4.3% (n = 120,000). AID 1347417; active means well fitted inhibition curve with a large enough effect;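 further: plate controls were DMSO vehicle for no effect and reference drug for full effect; nearly all actives have a fitted effect of over 65% in size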
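Infected erythrocytes (Dd2, 0.3% parasitemia, 2.5% hematocrit final) are added to compound in RPMI-1640/Albumax II medium, grown 72 h at 37C in low oxygen, then lysed with saponin/Triton-X containing SYBR Green and read by fluorescence.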
Numbers without * were called inactive; [ ] = dose if it differs, or a comment. Potency means the concentration at half of the fitted maximal effect.

`COc1ccc(NC(=O)Nc2ccc(C)n(CC(=O)NCC(C)C)c2=O)cc1` gave Pf Dd2 growth 2%.
COc1ccc(CCC(=O)N2CCCCCCNC(=O)CC2)cc1 was read as Pf Dd2 growth -28%.
For Cc1c(-c2ccccc2)c(=O)oc2c(CN3CCN(C)CC3)c(O)ccc12 the results were Pf Dd2 growth 4µM*.
Screening COc1cc2c(cc1OC1CCCC1)NC(=O)C21CCN(c2cc(NC3CC3)ncn2)CC1 returned Pf Dd2 growth -23%.
CC(=O)Nc1ccc(CN2CCCC(N3CCN(c4ccccc4)CC3)C2)cc1 (stereo unspecified) was read as Pf Dd2 growth -23%.
`CC(C)CN1Cc2ccccc2-n2ccnc2C12CCN(C(=O)C(C)C)CC2` gave Pf Dd2 growth -21%[5.79 µM].
For COc1ccc(C(=O)N2CCC(N3CCCOC3=O)CC2)cc1 the results were Pf Dd2 growth 12%.
Screening CCc1ccc(C(=O)c2cn(CC(=O)Nc3ccc(OC)cc3OC)c3ccc(CC)cc3c2=O)cc1 returned Pf Dd2 growth inactive.
Screening CC(=O)NC1(C)CCN(Cc2cnc(-c3ccccc3OCc3ccccc3)s2)CC1 returned Pf Dd2 growth 11µM*.
For Cc1cnc(C(=O)NC2C[C@H]3CC[C@@H](C2)N3S(=O)(=O)c2ccc(C)c(F)c2)cn1 (stereo partly specified) the results were Pf Dd2 growth inactive.
`COc1cccc(CN2CC3(C2)C(=O)N(CCCN2CCCC2=O)C(=O)[C@@H]2C[C@@H](O)CN23)c1` gave Pf Dd2 growth 20%.
`CCCC1(C(=O)O)CCCN(S(=O)(=O)c2ccsc2C(=O)O)C1` (stereo unspecified) gave Pf Dd2 growth -2%.
CC(C)Cc1cn(C2CCN(CC(C)c3ccccc3)CC2)nn1 (stereo unspecified) was read as Pf Dd2 growth -9%.
`COc1ccccc1OC1(C(=O)O)CCN(C(=O)C2CC23CCC3)CC1` (stereo unspecified) gave Pf Dd2 growth -12%.
COc1cccc(CNC(=O)C2Cn3cccc3C(=O)N2Cc2ccccc2)c1 (stereo unspecified) was read as Pf Dd2 growth -18%.
COc1ccc(S(=O)(=O)NC[C@H]2C[C@@H]3CCN2C[C@@H]3CN(C)Cc2ccccc2)cc1 was read as Pf Dd2 growth 2µM*.
For CCCNC(=O)N1CC(Oc2cccc(-c3nc(-c4ccccc4)no3)c2)C1 the results were Pf Dd2 growth 2µM*.
Screening Cc1cn2nnc(C(=O)NCc3ccc4c(c3)OCO4)c2c(=O)[nH]1 returned Pf Dd2 growth 6.3µM*.
CN(Cc1ccc(F)cc1)CC1CCCCC1 was read as Pf Dd2 growth 23%[44.1 µM].
`CCC(=O)Nc1cccc(C2OC(=O)N(Cc3ccc(C)cc3)C2C(=O)NCC2CC2)c1` (stereo unspecified) gave Pf Dd2 growth inactive.
`CC(=O)Nc1ccc(S(=O)(=O)N2C[C@@H]3C[C@H](C2)c2c(-c4cccs4)ccc(=O)n2C3)cc1` gave Pf Dd2 growth -22%.
Screening CC1=C[C@@H](CN2CCN(c3ccccn3)CC2)[C@H](C(C)C)C[C@H]1Cc1nnc(-c2ccc([N+](=O)[O-])cc2)o1 returned Pf Dd2 growth 3.5µM*.
CCn1nc(CC(C)C)cc1C(=O)N(C)Cc1cccc(-n2cccn2)c1 was read as Pf Dd2 growth -15%.
For CCCNC(=O)N[C@@H]1CCC[C@@H](C(=O)NCc2ccc(OC)cc2)CC(=O)N(C)C1 the results were Pf Dd2 growth -4%[44.1 µM].
For CCn1cc2nc(SCc3ccc(F)cc3)n(Cc3ccc(Cl)cc3)c(=O)c2n1 the results were Pf Dd2 growth -4%.
For COc1ccc(CCNC(=O)c2cnn(-c3ccc(F)cc3)c2C2CCN(C(=O)OC(C)(C)C)CC2)cc1OC the results were Pf Dd2 growth 7.9µM*.
Screening O=C(NCc1ccc(C(F)(F)F)cc1)C1CN(Cc2ccccc2)C(=O)N1 (stereo unspecified) returned Pf Dd2 growth -2%.
`COc1ccc2cc3cc(C(=O)NCc4ccccc4OC)oc3nc2c1` gave Pf Dd2 growth inactive.
Screening Cc1nc(N2CCC(NCCN3CCCOC3=O)CC2)c2ccsc2n1 returned Pf Dd2 growth -19%.
CC(C)=CC(=O)N1CC[C@H](NC(=O)NC(C)C)[C@H]1C(=O)N[C@H](Cc1c[nH]c2ccccc12)C(N)=O was read as Pf Dd2 growth -6%.
CC(C)c1cccc(NC(=O)CN2C(=O)NC3(CCCCC3)C2=O)c1 was read as Pf Dd2 growth inactive.
For COc1ccccc1CNC(=O)c1ccc2c(c1)C(O)CCCCCN2C (stereo unspecified) the results were Pf Dd2 growth inactive.
`CCOc1ccc(NC(=O)c2cc(S(=O)(=O)NC3CCCCCC3)ccc2F)cc1` gave Pf Dd2 growth 4µM*.
For COc1ccccc1C(=O)N1CCn2c(nnc2C2CCCNC2)C1 (stereo unspecified) the results were Pf Dd2 growth 13%.
For COC(=O)c1ccc(NC(=O)CSc2ccc(-c3sc(-c4ccccc4)nc3C)nn2)cc1 the results were Pf Dd2 growth 13µM*.
`CC(=O)N[C@@H]1Cc2ccccc2[C@H]1NC(=O)CCc1cc2n(n1)CCCNC2` gave Pf Dd2 growth 4%.
`Cc1ccc(C)c(CN2C(=O)c3ccccc3S(=O)(=O)c3ccc(C(=O)N4CCN(c5ccccc5)CC4)cc32)c1` gave Pf Dd2 growth 5.6µM*.
`CCc1nnc2ccc(NCc3ccccc3)nn12` gave Pf Dd2 growth 6.3µM*.
Screening COc1ccc([S+](=O)([O-])N2CC3(CCN(CC(=O)O)CC3)c3cc(OC)c(OCC4CCCC4)cc32)cc1 returned Pf Dd2 growth inactive.
For Cc1nc(N2CCC(C(=O)NC3CCCCCC3)CC2)cc(C(F)(F)F)n1 the results were Pf Dd2 growth inactive.
Cc1ccc(CSCC(=O)N2CCN(c3ccc(F)cc3)CC2)cc1 was read as Pf Dd2 growth 19%.
Cc1cc(C)c2[nH]c(C(=O)N3CCN(Cc4ccccc4)C(=O)C3C)c(C)c2c1 (stereo unspecified) was read as Pf Dd2 growth -18%.
`CCOCCCNC(=O)N1CC(Oc2cccc(-c3nc(C)no3)c2)C1` gave Pf Dd2 growth 5%[5.79 µM].
`Cc1ccc(-c2nonc2NC(=O)c2ccc(F)cc2)cc1C` gave Pf Dd2 growth 32%.
Screening Cn1c(CO[C@H]2CN(C(=O)c3ccno3)C[C@H]2F)nc2ccccc21 returned Pf Dd2 growth inactive.
`Cn1c(C(=O)NCCc2ccccn2)nc2nc(-c3ccccc3)c(Cl)cc21` gave Pf Dd2 growth inactive.
Screening COc1ccccc1-c1nc(C(=O)N(C)C)n2ccccc12 returned Pf Dd2 growth -8%[44.1 µM].
For COc1ccc(OC)c(S(=O)(=O)NC[C@H]2C[C@@H]3CCN2C[C@@H]3c2cc(-c3ccco3)nc(C)n2)c1 the results were Pf Dd2 growth inactive.
Screening Cc1cc(CN2CCOc3c(O)cc(-c4ccccc4C)cc3C2)on1 returned Pf Dd2 growth -27%.
For Cc1cc(Nc2cccc(F)c2)n2nc(-c3ccco3)nc2n1 the results were Pf Dd2 growth -16%.
CC(C)(C)OC(=O)N1CCC(c2c(C(=O)N3CCOCC3)cnn2-c2ccccc2Cl)CC1 was read as Pf Dd2 growth -16%.
`Cc1ccc(-c2nc3c(cnn3-c3ccccc3)c(=O)n2-c2ccc(Cl)cc2)cc1` gave Pf Dd2 growth inactive.
CCCN(C(=O)C(=O)Nc1ccc2nc3n(c(=O)c2c1)CCCCC3)c1ccc(OCC)cc1 was read as Pf Dd2 growth -16%.
For COc1ccc(C(=O)N2CCCCCCNC(=O)[C@@H]3CCCC[C@@H]32)cc1F the results were Pf Dd2 growth -3%.
For Cn1cc(-c2ccc(O)c(F)c2)c2nc(COc3ccc(Cl)cc3)cn2c1=O the results were Pf Dd2 growth 10µM*.

Bioassay records deposited in PubChem BioAssay by National Center for Advancing Translational Sciences (NCATS).
